Measurements taken from PubChem BioAssay (NCI).
“And” between values parts separate entries of the source, which are not always exact repeats. Identical values can stand only once. About 83,000 compounds went through this panel and 20% of them were active in at least one assay; those are over-represented in the sample as a whole.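 Testing used 96-well plates and a 48-hour single-concentration exposure. Example: -40 means 40% of the starting cells died.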 The source made the active and inactive calls. The calls were made as follows: active = growth percent below 10; inactive = the rest.

These molecules were tested on MDA-MB-468 breast (assay: NCI-60 one-dose screen, 48 h (100 = growth as untreated, 0 = no growth, -100 = all killed)). Conditions: 10 µM unless noted.

Row | Structure (SMILES) | growth
1 | CNCCNc1nc2ccccc2c2c(=O)c3cc(F)ccc3oc12 | 59.1% (inactive)
2 | CCCC[N+](C)(N)CCCC | 106% (inactive)
3 | Cc1ccc(-c2cc3nc(C(Cl)Cl)nc(-c4cccnc4)n3n2)cc1 | -61.5% (active)
4 | CCC(C)[C@H](NC(=O)NC(=O)NC(=O)CI)C(=O)OC (some centres not stated) | 86.4% (inactive)
5 | CC[C@@H]1OC(=O)[C@H](C)[C@@H](O[C@H]2C[C@@](C)(OC)[C@@H](O)[C@H](C)O2)[C@H](C)[C@@H](O[C@@H]2O[C@H](C)C[C@H](N(C)C)[C@H]2O)[C@](C)(O)C[C@@H](C)[C@@H]2N[C@@H](COCCOC)O[C@H]([C@H]2C)[C@]1(C)O | 109% (inactive)
6 | O=C1/C(=C(/c2ccccc2)N2CCOCC2)Cc2ccccc21 | -19% (active)
7 | O=C(NC(CSSCC(NC(=O)OCc1ccccc1)C(=O)O)C(=O)O)OCc1ccccc1 (configuration not stated) | 84.5% (inactive) and 102% (inactive)
8 | c1ccc2cc(-c3n(Cc4ccc5ccccc5n4)c4ccccc4[n+]3Cc3ccc4ccccc4n3)ccc2c1 | -36% (active)
9 | CC(C)C1CCCCC1O (configuration not stated) | 107% (inactive)
10 | NS(=O)(=O)c1ccc(CCn2c(SCC(=O)N/N=C/c3cccnc3)nc3ccccc3c2=O)cc1 | 92.9% (inactive)
11 | Cc1nc2sc(C(=O)Nc3cccc4ccccc34)c(N)c2cc1C(=O)c1ccccc1 | 5.45% (active)
12 | Cc1ccc(C)c(CN(C)C)c1O | 97.7% (inactive)
13 | COc1ccc(C2CC(c3ccc4ccccc4c3)=NN2/C=C2\SC(=S)N(NC(=O)Cc3ccccc3Nc3c(Cl)cccc3Cl)C2=O)cc1 (configuration not stated) | 7.11% (active)
14 | CC(C)N(Cc1ccc(CN(C(=O)CCl)C(C)C)cc1)C(=O)CCl | 15.4% (inactive)
15 | Oc1c(I)cc(I)cc1CN(Cc1ccccn1)Cc1ccccn1 | 8.74% (active)
16 | C[N+](C)(CCCCCC[N+](C)(C)C1c2ccccc2-c2ccccc21)C1c2ccccc2-c2ccccc21 | 107% (inactive)
17 | C[C@@H](Oc1cc(-c2cnn(C3CC4(CCNCC4)C3)c2)cnc1N)c1c(F)ccc(Cl)c1Cl | -53.3% (active)
18 | CCCCCCc1cc2cc(-c3csc(/C=C/c4ccccc4)n3)c(=O)oc2cc1O | -21.1% (active)
19 | COc1ccc(/C(Cl)=N/N=C(\Cl)c2cc(OC)c(OC)c(OC)c2)cc1OC(C)=O | 95.5% (inactive)

Row | Structure (SMILES) | growth
20 | COc1ccc(OC)c(C2OC(c3ccc4ccccc4c3O)=NN2C(C)=O)c1 (configuration not stated) | 53.9% (inactive)
21 | C=C(C)[C@@H]1CC[C@]2(C)[C@H](CC=C3[C@@H]4CC(C)(C)CC[C@]4(C(=O)OC)CC[C@]32C)[C@@]1(C)CC/C(N)=N/O | -13% (active)
22 | N#Cc1c(-c2ccccc2)nc2c(c(-c3ccccc3)nn2-c2ccccc2)c1-c1ccc(O)cc1 | 38.3% (inactive)
23 | CCCN=C(N)c1ccc(NC(=O)c2ccc(C(=O)Nc3ccc(C(N)=NCCC)cc3)cc2)cc1 | 67.1% (inactive)
24 | CCCCCCCCCCCCCCCCCCn1cc(COc2ccc(C=O)cc2)nn1 | 104% (inactive)
25 | O=C(Nc1ccccc1Cl)Oc1ccc(-c2ccccc2)cc1 | 115% (inactive)
26 | Cc1cc(Cl)nc(N(CCNc2ccnc3cc(Cl)ccc23)Cc2ccccn2)n1 | 3.86% (active)
27 | CCN1C(=O)/C(=c2\sc3n(c2=O)C2C(NN=3)N(CC)C(=O)N2CC)c2ccccc21 (configuration not stated) | -13.5% (active)
28 | Cn1cc(C(=O)NCCC(=N)N)cc1NC(=O)CN=C(N)N | 96.7% (inactive)
29 | CCn1c2ccccc2c2cc(-n3nncc3-c3ccccc3)ccc21 | 46.4% (inactive)
30 | O=C1N(C[P+](c2ccccc2)(c2ccccc2)c2ccccc2)CCCN1C[P+](c1ccccc1)(c1ccccc1)c1ccccc1 | 105% (inactive)
31 | O=C(C[C@]1(O)C(=O)Nc2ccc(Br)cc21)c1ccco1 | 109% (inactive)
32 | Nc1nc(-c2ccc(F)cc2)cc(-c2cnn(-c3ccccc3)n2)n1 | 104% (inactive)
33 | CCC(C)C(N)C(=O)NNc1n[nH]c(=S)n1N (configuration not stated) | 104% (inactive)
34 | COc1ccc(C(=O)c2cc(F)c(F)c(OC)c2F)cc1OC(=O)CCl | 61.3% (inactive)
35 | COc1ccc(\C=N/N=C(N)/C(N)=N\N=C/c2ccc(OC)cc2)cc1 | 95.7% (inactive)
36 | O=C(Nc1ccccc1)Nc1nc2ccc([N+](=O)[O-])cc2s1 | -22.6% (active)
37 | C#Cc1nc(C2=C(C)C(=O)/C(=N/OC(C)=O)C2)cs1 | 69.9% (inactive)
